Laboratory results: PubChem BioAssay (NCATS)
Records with an inconclusive call do not appear. Entries that show only a call come without a potency. Calls of active or inactive are those of the source. Calls follow the shape of the dose curve; as a rule, active = well fitted inhibition curve with a large enough effect; inconclusive = small, poorly fitted or top-dose-only effect, or effect the other way; inactive = flat fitted curve, though single readings scatter.

biological target: ATP-dependent 6-phosphofructokinase (Trypanosoma brucei brucei) (UniProt O15648); assay: qHTS Assay to Find Inhibitors of T. brucei phosphofructokinase: hit validation (AID 492961);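 also: luminescence reports ADP formed as PFK phosphorylates fructose-6-phosphate with ATP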; conditions: T. brucei PFK, ADP-Glo luminescence; series mostly up to 51.4 µM
Sequence (O15648 whole entry, looked up): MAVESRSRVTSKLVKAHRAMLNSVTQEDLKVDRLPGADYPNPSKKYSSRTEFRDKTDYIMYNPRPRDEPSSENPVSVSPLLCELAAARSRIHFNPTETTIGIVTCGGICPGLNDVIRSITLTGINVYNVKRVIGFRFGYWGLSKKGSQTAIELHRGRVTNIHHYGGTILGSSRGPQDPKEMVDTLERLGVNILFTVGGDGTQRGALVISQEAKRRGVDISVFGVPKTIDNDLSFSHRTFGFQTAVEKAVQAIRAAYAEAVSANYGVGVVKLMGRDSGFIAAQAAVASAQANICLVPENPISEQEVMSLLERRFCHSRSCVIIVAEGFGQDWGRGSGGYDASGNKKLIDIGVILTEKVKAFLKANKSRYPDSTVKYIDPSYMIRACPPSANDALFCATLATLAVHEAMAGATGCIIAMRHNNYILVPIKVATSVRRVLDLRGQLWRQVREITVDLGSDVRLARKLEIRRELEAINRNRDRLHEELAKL
Summary of the method: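 Inhibition of parasite PFK is measured as reduced ADP formation, quantified via luciferase after ATP depletion. Assay used 0.1 mM ATP, 0.5 mM F6P, 1.25 nM enzyme, 45 min incubation.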

**Q.** For `COC(=O)[C@@H](N)CS`, which Potency is on record?
**A.** Its Potency is “inactive”.

**Q.** How did the Potency turn out when `CO/N=C(/C(=O)N[C@@H]1C(=O)N2C(C(=O)O)=C(COC(N)=O)CS[C@H]12)c1ccco1` was run?
**A.** The Potency was “inactive”.

**Q.** For `CC(C)C1=CC2=CC[C@@H]3[C@](C)(CCC[C@@]3(C)C(=O)O)[C@H]2CC1`, which Potency is on record?
**A.** Its Potency is “inactive”.

**Q.** For `CC/C(=C(/CC)c1ccc(OP(=O)(O)O)cc1)c1ccc(OP(=O)(O)O)cc1`, which Potency is on record?
**A.** The Potency was “inactive”.

**Q.** How did the Potency turn out when `C/C=C/C=C/C(=O)O` was run?
**A.** Its Potency is “inactive”.

**Q.** With `OCC(O)CO` as the molecule, how does the Potency read?
**A.** Its Potency is “inactive”.

**Q.** `CCN(CC)CCOC(=O)c1cccnc1` was tested. Which Potency did it give?
**A.** Its Potency is “inactive”.

**Q.** How did the Potency turn out when `CC(C)=CCC/C(C)=C/CC/C(C)=C/CC/C=C(\C)CC/C=C(\C)CCC=C(C)C` was run?
**A.** Its Potency is “inactive”.

**Q.** Which Potency does the source give for `COc1ccc(C(=O)CCC(=O)O)c2ccccc12` here?
**A.** The Potency was “inactive”.

**Q.** How did the Potency turn out when `C[C@H]1O[C@@H](O[C@H]2[C@@H](O)C[C@H](O[C@H]3[C@@H](O)C[C@H](O[C@H]4CC[C@@]5(C)[C@H](CC[C@@H]6[C@@H]5C[C@@H](O)[C@]5(C)[C@@H](C7=CC(=O)OC7)CC[C@]65O)C4)O[C@@H]3C)O[C@@H]2C)C[C@H](O)[C@@H]1O` was run?
**A.** The Potency was “inactive”.

**Q.** Which Potency does the source give for `CC1(C)S[C@@H]2[C@H](NC(=O)C3(N)CCCCC3)C(=O)N2[C@H]1C(=O)O` here?
**A.** Its Potency is “inactive”.

**Q.** How did the Potency turn out when `O=C(OC1C[C@@H]2CC3C[C@H](C1)N2CC3=O)c1c[nH]c2ccccc12` (stereo partly specified) was run?
**A.** The Potency was “inactive”.

**Q.** For `CC1=CC(=O)NS(=O)(=O)O1`, which Potency is on record?
**A.** The Potency was “inactive”.

**Q.** `CCCCCCCCCCCC(=O)N(CCO)CCO` was tested. Which Potency did it give?
**A.** The Potency was “inactive”.

**Q.** Which Potency does the source give for `O=[n+]1ccn([O-])c2ccccc21` here?
**A.** The Potency was “inactive”.

**Q.** How did the Potency turn out when `[O]=[Bi][O][Bi]=[O]` was run?
**A.** Its Potency is “inactive”.

**Q.** How did the Potency turn out when `CC(C)(C)CC(C)(C)c1ccc(OCCO)cc1` was run?
**A.** Its Potency is “inactive”.

**Q.** With `O=C1N=C2SCCN2C(=O)C1Cc1ccc(Cl)cc1` (stereo unspecified) as the molecule, how does the Potency read?
**A.** Its Potency is “inactive”.

**Q.** For `C=CCCCCCCCCC(=O)OC`, which Potency is on record?
**A.** The Potency was “inactive”.

**Q.** How did the Potency turn out when `CC(C)(C)CC(C)(C)c1cc(Cc2cc(C(C)(C)CC(C)(C)C)cc(-n3nc4ccccc4n3)c2O)c(O)c(-n2nc3ccccc3n2)c1` was run?
**A.** Its Potency is “inactive”.

**Q.** With `OCl` as the molecule, how does the Potency read?
**A.** Its Potency is “inactive”.

**Q.** With `CCCC(CCC)C(=O)OC1C[C@H]2CC[C@@H](C1)[N+]2(C)C` (stereo partly specified) as the molecule, how does the Potency read?
**A.** Its Potency is “inactive”.

**Q.** With `O=C(O)CC/C=C\CC[C@@H]1[C@@H](N2CCCCC2)[C@@H](O)C[C@@H]1OCc1ccc(-c2ccccc2)cc1` as the molecule, how does the Potency read?
**A.** Its Potency is “inactive”.

**Q.** How did the Potency turn out when `CNC(=O)c1c(I)c(C(=O)NCC(=O)Nc2c(I)c(C(=O)O)c(I)c(C(=O)NCCO)c2I)c(I)c(N(C)C(C)=O)c1I` was run?
**A.** Its Potency is “inactive”.

**Q.** `Cc1cc(=O)c(C(=O)N[C@@H](C(=O)N[C@@H]2C(=O)N3C(C(=O)O)=C(CSc4nnnn4C)CS[C@H]23)c2ccc(O)cc2)c[nH]1` was tested. Which Potency did it give?
**A.** Its Potency is “inactive”.

**Q.** With `CO` as the molecule, how does the Potency read?
**A.** The Potency was “inactive”.

**Q.** `CC(C)(COP(=O)(O)OP(=O)(O)OC[C@H]1O[C@@H](n2cnc3c(N)ncnc32)[C@H](O)[C@@H]1OP(=O)(O)O)C(O)C(=O)NCCC(=O)NCCS` (stereo partly specified) was tested. Which Potency did it give?
**A.** The Potency was “inactive”.

**Q.** How did the Potency turn out when `O=C(O)/C=C/C(=O)Nc1ccc(S(=O)(=O)Nc2nccs2)cc1` was run?
**A.** The Potency was “inactive”.

**Q.** For `S=C1SCN(Cc2ccccc2)CN1Cc1ccccc1`, which Potency is on record?
**A.** Its Potency is “inactive”.

**Q.** How did the Potency turn out when `C=CC(C)(O)CC/C=C(\C)CCC=C(C)C` (stereo unspecified) was run?
**A.** Its Potency is “inactive”.

**Q.** `FC(F)OC(Cl)C(F)(F)F` (stereo unspecified) was tested. Which Potency did it give?
**A.** The Potency was “inactive”.

**Q.** `CC(=O)Nc1ccc(OC(=O)c2ccccc2O)cc1` was tested. Which Potency did it give?
**A.** The Potency was “inactive”.

**Q.** For `CCOC(=O)c1cc(-c2ccccc2)nc2ccc(C)cc12`, which Potency is on record?
**A.** Its Potency is “inactive”.

**Q.** `CCCCCCCCCCCCCCCCOCCOCCOCCOCCOCCOCCOCCOCCOCCOCCOCCOCCOCCOCCOCCOCCOCCOCCOCCOCCO` was tested. Which Potency did it give?
**A.** The Potency was “inactive”.

**Q.** For `CC(C)CCCCCCc1ccc(O)cc1`, which Potency is on record?
**A.** Its Potency is “inactive”.

**Q.** With `OC[C@H]1O[C@@H]2O[C@H]3[C@H](O)[C@@H](O)[C@@H](O[C@H]4[C@H](O)[C@@H](O)[C@@H](O[C@H]5[C@H](O)[C@@H](O)[C@@H](O[C@H]6[C@H](O)[C@@H](O)[C@@H](O[C@H]7[C@H](O)[C@@H](O)[C@@H](O[C@H]1[C@H](O)[C@H]2O)O[C@@H]7CO)O[C@@H]6CO)O[C@@H]5CO)O[C@@H]4CO)O[C@@H]3CO` as the molecule, how does the Potency read?
**A.** The Potency was “inactive”.
